Experimental data published in the supplement of paper PMC4466140.

molecular target: AgAbp1; experiment: SPOT peptide array binding signal intensity (averaged, normalized) (arbitrary units (background-subtracted, floor 0; scale differs between SH3 domains)); higher = stronger binding of the SH3 domain to the peptide
Outline: (§1)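 Binding signal is given in arbitrary units that differ between domains and is the normalized, background-subtracted spot intensity averaged across replicates. Each GST-SH3 fusion from one of four yeast species was made in E. coli BL21(DE3), purified on glutathione Sepharose and incubated at 10 μg/ml overnight at 4°C on cellulose-bound synthetic 15-mer peptides in which cysteines were replaced by serines. Detection used anti-GST antibody, an HRP anti-mouse secondary and luminol, followed by imaging and Genespotter quantification.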

Row | Binder | SPOT peptide array binding signal intensity
1 | APERAVPILPPRNNV | 7.5

molecular target: AgBbc1; experiment: as above
Outline: as §1

Row | Binder | SPOT peptide array binding signal intensity
2 | APERAVPILPPRNNV | 160

molecular target: AgBem1-D1; experiment: as above
Outline: as §1

Row | Binder | SPOT peptide array binding signal intensity
3 | APERAVPILPPRNNV | 47.5

molecular target: AgBzz1-D1; experiment: as above
Outline: as §1

Row | Binder | SPOT peptide array binding signal intensity
4 | APERAVPILPPRNNV | 84.5

molecular target: AgBzz1-D2; experiment: as above
Outline: as §1

Row | Binder | SPOT peptide array binding signal intensity
5 | APERAVPILPPRNNV | 10.5

molecular target: AgCyk3; experiment: as above
Outline: as §1

Row | Binder | SPOT peptide array binding signal intensity
6 | APERAVPILPPRNNV | 9

molecular target: AgFus1; experiment: as above
Outline: as §1

Row | Binder | SPOT peptide array binding signal intensity
7 | APERAVPILPPRNNV | ≤ 0

molecular target: AgHof1; experiment: as above
Outline: as §1

Row | Binder | SPOT peptide array binding signal intensity
8 | APERAVPILPPRNNV | 11.5

molecular target: AgHse1; experiment: as above
Outline: as §1

Row | Binder | SPOT peptide array binding signal intensity
9 | APERAVPILPPRNNV | 24.5

molecular target: AgLsb1; experiment: as above
Outline: as §1

Row | Binder | SPOT peptide array binding signal intensity
10 | APERAVPILPPRNNV | 109

molecular target: AgLsb4; experiment: as above
Outline: as §1

Row | Binder | SPOT peptide array binding signal intensity
11 | APERAVPILPPRNNV | 2180

molecular target: AgMyo5; experiment: as above
Outline: as §1

Row | Binder | SPOT peptide array binding signal intensity
12 | APERAVPILPPRNNV | ≤ 0

molecular target: AgNbp2; experiment: as above
Outline: as §1

Row | Binder | SPOT peptide array binding signal intensity
13 | APERAVPILPPRNNV | ≤ 0

molecular target: AgRvs167; experiment: as above
Outline: as §1

Row | Binder | SPOT peptide array binding signal intensity
14 | APERAVPILPPRNNV | 87.8

molecular target: AgSho1; experiment: as above
Outline: as §1

Row | Binder | SPOT peptide array binding signal intensity
15 | APERAVPILPPRNNV | ≤ 0

molecular target: AgSla1-D1-D2; experiment: as above
Outline: as §1

Row | Binder | SPOT peptide array binding signal intensity
16 | APERAVPILPPRNNV | ≤ 0

molecular target: AgSla1-D3; experiment: as above
Outline: as §1

Row | Binder | SPOT peptide array binding signal intensity
17 | APERAVPILPPRNNV | 0.5

molecular target: CaAbp1-D1; experiment: as above
Outline: as §1

Row | Binder | SPOT peptide array binding signal intensity
18 | APERAVPILPPRNNV | 11

molecular target: CaAbp1-D2; experiment: as above
Outline: as §1

Row | Binder | SPOT peptide array binding signal intensity
19 | APERAVPILPPRNNV | 14

molecular target: CaBbc1; experiment: as above
Outline: as §1

Row | Binder | SPOT peptide array binding signal intensity
20 | APERAVPILPPRNNV | 418

molecular target: CaBem1-D1; experiment: as above
Outline: as §1

Row | Binder | SPOT peptide array binding signal intensity
21 | APERAVPILPPRNNV | 2

molecular target: CaBzz1-D1; experiment: as above
Outline: as §1

Row | Binder | SPOT peptide array binding signal intensity
22 | APERAVPILPPRNNV | ≤ 0

molecular target: CaBzz1-D2; experiment: as above
Outline: as §1

Row | Binder | SPOT peptide array binding signal intensity
23 | APERAVPILPPRNNV | 28.5

molecular target: CaCyk3; experiment: as above
Outline: as §1

Row | Binder | SPOT peptide array binding signal intensity
24 | APERAVPILPPRNNV | 42.5

molecular target: CaFus1; experiment: as above
Outline: as §1

Row | Binder | SPOT peptide array binding signal intensity
25 | APERAVPILPPRNNV | 24

molecular target: CaHof1; experiment: as above
Outline: as §1

Row | Binder | SPOT peptide array binding signal intensity
26 | APERAVPILPPRNNV | 3.5

molecular target: CaHse1; experiment: as above
Outline: as §1

Row | Binder | SPOT peptide array binding signal intensity
27 | APERAVPILPPRNNV | 7.25

molecular target: CaLsb1; experiment: as above
Outline: as §1

Row | Binder | SPOT peptide array binding signal intensity
28 | APERAVPILPPRNNV | ≤ 0

molecular target: CaLsb4; experiment: as above
Outline: as §1

Row | Binder | SPOT peptide array binding signal intensity
29 | APERAVPILPPRNNV | 2970

molecular target: CaMyo5; experiment: as above
Outline: as §1

Row | Binder | SPOT peptide array binding signal intensity
30 | APERAVPILPPRNNV | ≤ 0

molecular target: CaNbp2; experiment: as above
Outline: as §1

Row | Binder | SPOT peptide array binding signal intensity
31 | APERAVPILPPRNNV | 25

molecular target: CaRvs167; experiment: as above
Outline: as §1

Row | Binder | SPOT peptide array binding signal intensity
32 | APERAVPILPPRNNV | 414

molecular target: CaRvs167-3; experiment: as above
Outline: as §1

Row | Binder | SPOT peptide array binding signal intensity
33 | APERAVPILPPRNNV | ≤ 0

molecular target: CaSho1; experiment: as above
Outline: as §1

Row | Binder | SPOT peptide array binding signal intensity
34 | APERAVPILPPRNNV | 4

molecular target: CaSla1-D1-D2; experiment: as above
Outline: as §1

Row | Binder | SPOT peptide array binding signal intensity
35 | APERAVPILPPRNNV | 1

molecular target: CaSla1-D3; experiment: as above
Outline: as §1

Row | Binder | SPOT peptide array binding signal intensity
36 | APERAVPILPPRNNV | ≤ 0

molecular target: ScAbp1; experiment: as above
Outline: as §1

Row | Binder | SPOT peptide array binding signal intensity
37 | APERAVPILPPRNNV | 1.5

molecular target: ScBbc1; experiment: as above
Outline: as §1

Row | Binder | SPOT peptide array binding signal intensity
38 | APERAVPILPPRNNV | 4.25

molecular target: ScBem1-D1; experiment: as above
Outline: as §1

Row | Binder | SPOT peptide array binding signal intensity
39 | APERAVPILPPRNNV | ≤ 0

molecular target: ScBzz1-D1; experiment: as above
Outline: as §1

Row | Binder | SPOT peptide array binding signal intensity
40 | APERAVPILPPRNNV | 2.5

molecular target: ScBzz1-D2; experiment: as above
Outline: as §1

Row | Binder | SPOT peptide array binding signal intensity
41 | APERAVPILPPRNNV | ≤ 0

molecular target: ScCyk3; experiment: as above
Outline: as §1

Row | Binder | SPOT peptide array binding signal intensity
42 | APERAVPILPPRNNV | 5

molecular target: ScFus1; experiment: as above
Outline: as §1

Row | Binder | SPOT peptide array binding signal intensity
43 | APERAVPILPPRNNV | ≤ 0

molecular target: ScHof1; experiment: as above
Outline: as §1

Row | Binder | SPOT peptide array binding signal intensity
44 | APERAVPILPPRNNV | 32.5

molecular target: ScHse1; experiment: as above
Outline: as §1

Row | Binder | SPOT peptide array binding signal intensity
45 | APERAVPILPPRNNV | ≤ 0

molecular target: ScLsb1; experiment: as above
Outline: as §1

Row | Binder | SPOT peptide array binding signal intensity
46 | APERAVPILPPRNNV | 80.2

molecular target: ScLsb2; experiment: as above
Outline: as §1

Row | Binder | SPOT peptide array binding signal intensity
47 | APERAVPILPPRNNV | 18

molecular target: ScLsb3; experiment: as above
Outline: as §1

Row | Binder | SPOT peptide array binding signal intensity
48 | APERAVPILPPRNNV | 4520

molecular target: ScLsb4; experiment: as above
Outline: as §1

Row | Binder | SPOT peptide array binding signal intensity
49 | APERAVPILPPRNNV | 1710

molecular target: ScMyo3; experiment: as above
Outline: as §1

Row | Binder | SPOT peptide array binding signal intensity
50 | APERAVPILPPRNNV | 33.5

molecular target: ScMyo5; experiment: as above
Outline: as §1

Row | Binder | SPOT peptide array binding signal intensity
51 | APERAVPILPPRNNV | 2.75

molecular target: ScNbp2; experiment: as above
Outline: as §1

Row | Binder | SPOT peptide array binding signal intensity
52 | APERAVPILPPRNNV | 6

molecular target: ScPex13; experiment: as above
Outline: as §1

Row | Binder | SPOT peptide array binding signal intensity
53 | APERAVPILPPRNNV | 789

molecular target: ScRvs167; experiment: as above
Outline: as §1

Row | Binder | SPOT peptide array binding signal intensity
54 | APERAVPILPPRNNV | 966

molecular target: ScSho1; experiment: as above
Outline: as §1

Row | Binder | SPOT peptide array binding signal intensity
55 | APERAVPILPPRNNV | 91.5

molecular target: ScSla1-D1-D2; experiment: as above
Outline: as §1

Row | Binder | SPOT peptide array binding signal intensity
56 | APERAVPILPPRNNV | 34.5

molecular target: ScSla1-D3; experiment: as above
Outline: as §1

Row | Binder | SPOT peptide array binding signal intensity
57 | APERAVPILPPRNNV | 1

molecular target: SpAbp1-D1; experiment: as above
Outline: as §1

Row | Binder | SPOT peptide array binding signal intensity
58 | APERAVPILPPRNNV | 5.5

molecular target: SpBbc1; experiment: as above
Outline: as §1

Row | Binder | SPOT peptide array binding signal intensity
59 | APERAVPILPPRNNV | 0.5

molecular target: SpBzz1-D1; experiment: as above
Outline: as §1

Row | Binder | SPOT peptide array binding signal intensity
60 | APERAVPILPPRNNV | 81

molecular target: SpBzz1-D2; experiment: as above
Outline: as §1

Row | Binder | SPOT peptide array binding signal intensity
61 | APERAVPILPPRNNV | ≤ 0

molecular target: SpCyk3; experiment: as above
Outline: as §1

Row | Binder | SPOT peptide array binding signal intensity
62 | APERAVPILPPRNNV | 13

molecular target: SpHof1; experiment: as above
Outline: as §1

Row | Binder | SPOT peptide array binding signal intensity
63 | APERAVPILPPRNNV | 3

molecular target: SpHof1-2; experiment: as above
Outline: as §1

Row | Binder | SPOT peptide array binding signal intensity
64 | APERAVPILPPRNNV | 8

molecular target: SpHof1-3; experiment: as above
Outline: as §1

Row | Binder | SPOT peptide array binding signal intensity
65 | APERAVPILPPRNNV | 20.8

molecular target: SpHse1; experiment: as above
Outline: as §1

Row | Binder | SPOT peptide array binding signal intensity
66 | APERAVPILPPRNNV | 2.5

molecular target: SpLsb1; experiment: as above
Outline: as §1

Row | Binder | SPOT peptide array binding signal intensity
67 | APERAVPILPPRNNV | 83.8

molecular target: SpLsb4; experiment: as above
Outline: as §1

Row | Binder | SPOT peptide array binding signal intensity
68 | APERAVPILPPRNNV | 3550

molecular target: SpMyo1; experiment: as above
Outline: as §1

Row | Binder | SPOT peptide array binding signal intensity
69 | APERAVPILPPRNNV | 926

molecular target: SpNbp2; experiment: as above
Outline: as §1

Row | Binder | SPOT peptide array binding signal intensity
70 | APERAVPILPPRNNV | ≤ 0

molecular target: SpPex13; experiment: as above
Outline: as §1

Row | Binder | SPOT peptide array binding signal intensity
71 | APERAVPILPPRNNV | 2

molecular target: SpRvs167; experiment: as above
Outline: as §1

Row | Binder | SPOT peptide array binding signal intensity
72 | APERAVPILPPRNNV | 1250

molecular target: SpSla1-D1-D2; experiment: as above
Outline: as §1

Row | Binder | SPOT peptide array binding signal intensity
73 | APERAVPILPPRNNV | ≤ 0

molecular target: SpSla1-D3; experiment: as above
Outline: as §1

Row | Binder | SPOT peptide array binding signal intensity
74 | APERAVPILPPRNNV | ≤ 0
